Results filed as inconclusive are left out. Unless noted, the call rests on the fitted dose curve; in most records, active means well fitted curve in either direction with a large enough effect (not every such curve was filed as active); inconclusive means small, poorly fitted or top-dose-only effect, or another doubt; inactive means flat fitted curve, though single readings scatter.
How the values were obtained:
[1] = AP1 Signaling Pathway (AID 357); conditions: ME-180 AP-1-bla reporter, EGF-induced, beta-lactamase ratio, 5 h; at 17.2 µM (top of the series) unless noted;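 further: ME-180 reporter cells stimulated with EGF at its EC50 level; on the % scale 0 is the no-effect control and ±100 the full control effect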
Procedure, shortened: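 Titration-series screen for positive or negative modulators of EC50 EGF-induced signaling in ME-180 cells carrying an AP-1-driven beta-lactamase reporter. After 5 hours at 37 degrees Celsius, CCF4 460nm/530nm emission ratio gave %Activity; AC50 values derived.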

[2] = NFAT Signaling Pathway (AID 444); conditions: Jurkat NFAT-bla M1, carbachol, beta-lactamase ratio, 5 h; at 17.2 µM (top of the series) unless noted;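 further: carbachol stimulus at about its EC50 of 1 µM final; on the % scale 0 is the no-effect control and ±100 the full control effect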
Procedure, shortened: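 Jurkat cells carrying an NFAT-driven β-lactamase reporter and co-transfected muscarinic M1 receptor were treated with compound plus carbachol (1 uM final, an EC50 level) for 5 h at 37 °C. CCF4 loading followed for 1 h at RT; 460/530 nm ratio gave %activity.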

[3] = Stat Signaling Pathway (AID 446); conditions: ME-180 (cervical carcinoma) SIE beta-lactamase reporter, IL-6 stimulated, 5 h; at 17.2 µM (top of the series) unless noted;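 further: ME-180 cervical cancer cells given 40 pM IL-6 alongside compound; SIE-controlled beta-lactamase reporter measured as 460/530 nm FRET emission ratio; on the % scale 0 is the no-effect control and ±100 the full control effect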
Procedure, shortened: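 Compound effects on IL-6-induced STAT reporter activity were measured in ME-180 cells. After overnight culture, cells were co-treated with 40 pM IL-6 for 5 hrs before beta-lactamase substrate loading at room temperature.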

[4] = target: Glucocorticoid receptor (Homo sapiens) (UniProt P04150); assay: GR-GFP Redistribution (AID 450;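 active means compounds whose dose series gives a full or clear partial fitted curve of increased nuclear translocation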; further: potency means the concentration at half of the fitted maximal effect); conditions: U2OS GR-GFP nuclear translocation, laser cytometry, 2 h; series mostly up to 20.6 µM
Glucocorticoid receptor (Homo sapiens), sequence (P04150 whole entry, looked up): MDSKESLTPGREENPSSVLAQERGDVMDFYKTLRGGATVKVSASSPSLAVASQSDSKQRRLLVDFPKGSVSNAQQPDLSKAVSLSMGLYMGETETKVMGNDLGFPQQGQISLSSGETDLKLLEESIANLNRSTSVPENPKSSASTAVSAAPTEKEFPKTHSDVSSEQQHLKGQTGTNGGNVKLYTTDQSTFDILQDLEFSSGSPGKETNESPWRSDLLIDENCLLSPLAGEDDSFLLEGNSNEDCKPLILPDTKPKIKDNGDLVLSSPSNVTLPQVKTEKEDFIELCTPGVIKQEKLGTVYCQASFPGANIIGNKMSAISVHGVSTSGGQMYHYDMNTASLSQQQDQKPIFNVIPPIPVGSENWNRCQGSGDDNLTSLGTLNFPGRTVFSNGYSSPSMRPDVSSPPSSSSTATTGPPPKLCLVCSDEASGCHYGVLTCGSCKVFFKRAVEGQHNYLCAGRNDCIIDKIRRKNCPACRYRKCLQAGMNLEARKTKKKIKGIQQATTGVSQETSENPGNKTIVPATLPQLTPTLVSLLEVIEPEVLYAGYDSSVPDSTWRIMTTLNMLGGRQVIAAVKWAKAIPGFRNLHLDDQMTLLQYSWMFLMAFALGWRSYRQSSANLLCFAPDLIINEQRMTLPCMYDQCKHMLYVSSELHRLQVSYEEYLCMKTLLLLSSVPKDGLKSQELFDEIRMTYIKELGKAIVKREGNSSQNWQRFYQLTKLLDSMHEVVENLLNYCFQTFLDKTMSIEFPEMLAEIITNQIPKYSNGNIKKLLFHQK

O=C(c1ccccc1)n1c(=S)nc2ccccn21
inactive: activity change, negative = inhibition [1] 4.19% | activity change, negative = inhibition [2] -14% | activity, negative = inhibition [3] -3.1% | Potency [4] > 20.6 µM

CCCC(=O)Nn1cnc2c(c1=O)C1(CCCC1)Cc1ccccc1-2
inactive: activity change, negative = inhibition [1] -5.55% | activity change, negative = inhibition [2] -0.237% | activity, negative = inhibition [3] -0.176% | Potency [4] > 20.6 µM

Cc1cc(=O)oc(C)c1C(=O)NC12CC3CC(CC(C3)C1)C2
inactive: activity change, negative = inhibition [1] -5.66% | activity change, negative = inhibition [2] 1.02% | activity, negative = inhibition [3] 1.82% | Potency [4] > 20.6 µM

Cn1c(NCc2cccnc2)nc2c1c(=O)n(Cc1ccccc1F)c(=O)n2C
inactive: activity change, negative = inhibition [1] -1.33% | activity change, negative = inhibition [2] -10.3% | activity, negative = inhibition [3] -20.6% | Potency [4] > 20.6 µM

CCOC(=O)c1c(C)n(C)c2ccc(OC)c(NC(=O)CN3CCCCC3)c12
inactive: activity change, negative = inhibition [1] -11.4% | activity change, negative = inhibition [2] -1.27% | activity, negative = inhibition [3] -0.178% | Potency [4] > 20.6 µM

CCN(CC)CCN1C(=O)C(O)=C(C(=O)c2ccco2)C1c1ccccn1 (configuration not stated)
inactive: activity change, negative = inhibition [1] -3.97% | activity change, negative = inhibition [2] -0.0336% | activity, negative = inhibition [3] 3.83% | Potency [4] > 20.6 µM

Cn1c(=O)n(CCC(=O)O)c2ccccc21
inactive: activity change, negative = inhibition [1] 11.6% | activity change, negative = inhibition [2] 2% | activity, negative = inhibition [3] 2.26% | Potency [4] > 20.6 µM

COCCOC(=O)c1c(C)nc(SCC(=O)Nc2ccc(C)cc2)c(C#N)c1-c1ccco1
inactive: activity change, negative = inhibition [1] -27.8% | activity change, negative = inhibition [2] -11.8% | activity, negative = inhibition [3] -18.9% | Potency [4] > 20.6 µM

COc1ccc(-c2nnc3sc(-c4c(OC)cccc4OC)nn23)cc1
inactive: activity change, negative = inhibition [1] -13.7% | activity change, negative = inhibition [2] -15.1% | activity, negative = inhibition [3] 6.15% | Potency [4] > 20.6 µM

CC(C)(C)NC(=O)CSc1nsc(SCC(=O)NC(C)(C)C)c1C#N
inactive: activity change, negative = inhibition [1] -5.49% | activity change, negative = inhibition [2] -10.2% | activity, negative = inhibition [3] 3.19% | Potency [4] > 20.6 µM

CCCC1Cc2c(sc3nc(SC)nc(N)c23)CO1 (configuration not stated)
inactive: activity change, negative = inhibition [1] -3.09% | activity change, negative = inhibition [2] -10.7% | activity, negative = inhibition [3] -1.16% | Potency [4] > 20.6 µM

CCOc1ccc2nc(NC(NC(=O)CC)(C(=O)OC)C(F)(F)F)sc2c1 (configuration not stated)
inactive: activity change, negative = inhibition [1] -9.26% | activity change, negative = inhibition [2] 8.42% | activity, negative = inhibition [3] -8.24% | Potency [4] > 20.6 µM

O=c1/c(=C/c2ccccn2)sc2n1CN(c1ccccc1)CN=2
inactive: activity change, negative = inhibition [1] 0.239% | activity change, negative = inhibition [2] -24.9% | activity, negative = inhibition [3] 5.04% | Potency [4] > 20.6 µM

COc1ccc(C(=O)NCC(=O)n2nc(C)cc2C)cc1OC
inactive: activity change, negative = inhibition [1] 6.38% | activity change, negative = inhibition [2] -1.54% | activity, negative = inhibition [3] 16.4% | Potency [4] > 20.6 µM

O=C1CCc2nc3ccccc3c(=O)n2N1
inactive: activity change, negative = inhibition [1] -6.16% | activity change, negative = inhibition [2] 22.2% | activity, negative = inhibition [3] -4.8% | Potency [4] > 20.6 µM

O=S(=O)(c1cccc2nsnc12)N1CCN(C/C=C/c2ccccc2)CC1
inactive: activity change, negative = inhibition [1] -6.7% | activity change, negative = inhibition [2] -13.3% | activity, negative = inhibition [3] -15.9% | Potency [4] > 20.6 µM

COC(=O)CSc1nc(N)nc(C)c1Br
inactive: activity change, negative = inhibition [1] 5.47% | activity change, negative = inhibition [2] 1.04% | activity, negative = inhibition [3] 2.44% | Potency [4] > 20.6 µM

COc1ccc(-c2nc3n(c2Br)CCC3)cc1
inactive: activity change, negative = inhibition [1] -3.45% | activity change, negative = inhibition [2] 1.51% | activity, negative = inhibition [3] 0.643% | Potency [4] > 20.6 µM

From PubChem BioAssay (NCATS)
